FLuc counter: qHTS profiling assay for firefly luciferase inhibitor/activator using purifed enzyme and Km concentrations of substrates (counterscreen for miR-21 project) | purified FLuc, Km substrates, luminescence inhibition | Potency, µM (series often up to 57.5 µM), without a hit: at the top dose activity change, negative = inhibition, usual class: inhibitors | AID 588342, 2011 | Luciferin 4-monooxygenase (Photinus pyralis), P08659 | 6.9% of 360,000 active;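 note: plate controls were vehicle for no effect and reference inhibitor for full effect; nearly all actives have a fitted effect of over 55% in size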
Target sequence (P08659 whole entry, looked up): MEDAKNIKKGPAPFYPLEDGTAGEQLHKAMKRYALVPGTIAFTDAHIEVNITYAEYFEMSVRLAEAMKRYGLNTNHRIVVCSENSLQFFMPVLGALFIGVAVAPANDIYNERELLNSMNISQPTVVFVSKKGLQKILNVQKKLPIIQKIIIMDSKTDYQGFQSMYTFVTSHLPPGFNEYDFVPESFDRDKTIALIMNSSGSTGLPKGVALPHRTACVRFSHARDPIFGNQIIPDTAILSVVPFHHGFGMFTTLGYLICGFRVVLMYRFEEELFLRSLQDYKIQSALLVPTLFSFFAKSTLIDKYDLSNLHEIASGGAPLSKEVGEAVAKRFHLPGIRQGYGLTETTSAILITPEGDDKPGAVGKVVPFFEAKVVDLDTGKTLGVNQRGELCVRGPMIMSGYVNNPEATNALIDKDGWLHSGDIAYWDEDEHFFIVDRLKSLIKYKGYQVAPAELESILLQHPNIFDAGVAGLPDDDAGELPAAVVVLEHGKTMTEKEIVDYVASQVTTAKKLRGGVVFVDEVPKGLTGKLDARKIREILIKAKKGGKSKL
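Purified P. pyralis luciferase (10nM final) with 10uM D-luciferin and 10uM ATP (Km levels) in 50mM Tris acetate pH 7.5, 10mM Mg acetate, 0.01% Tween-20, 0.05% BSA; qHTS 6-point titration, ~60 µM downward; luminescence read.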
KinaseGlo FLuc: Counterscreen for Luciferase (Kinase-Glo TM) Inhibition; Kinase-Glo luciferase, ATP luminescence, 8 min; Potency, µM (top dose mostly 38.3 µM), for the others: at the highest dose activity change, negative = inhibition, hits mostly inhibitors; 0.28% of 200,000 active; Luciferin 4-monooxygenase (Photuris pensylvanica), Q27757; note: % is set by controls: 0 for no effect and ±100 for the full control effect; nearly all actives have a fitted effect of over 60% in size
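Kinase-Glo luciferase light output from ATP and luciferin was measured with 10 uM ATP, within the enzyme's linear range. Buffer: 50 mM imidazole pH 7.2, 50 mM KCl, 7 mM MgCl2, 0.01% Tween 20, 0.05% BSA; luminescence read after 8 min at ambient temperature.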
Rab9 prom act: qHTS Assay for Rab9 Promoter Activators; Huh7 Rab9 promoter-luciferase reporter, luminescence, 24 h; Potency, µM (highest dose often 9.22 µM), inactives show at the top dose activation, negative = inhibition, hits mostly activators; 2.8% of 320,000 active; AID 485297, 2010; note: % of control where 0% means no effect; nearly all actives have a fitted effect of over 60% in size
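Stable Rab9-luc Huh7, 1500 cells/well, 2 h settle; cmpd in DMSO, 24 h, 37 °C/5% CO2; luciferase reagent 10 min RT; luminescence.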
ELG1 genotoxic: qHTS screen for small molecules that induce genotoxicity in human embryonic kidney (HEK293T) cells expressing luciferase-tagged ELG1 | HEK293T ELG1-luciferase reporter, luminescence, 16 h | 1.3% of 330,000 active | AID 504466, 2011 | Potency, µM (top dose mostly 46 µM), for inactives: at the top dose activity change, positive = activation, hits mostly activators; note: % of control where 0% means no effect; nearly all actives have a fitted effect of over 60% in size
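Quantitative HTS format in 1536-well plates. HEK293T ELG1-luciferase reporter cells receive test compound and are incubated 16 hr at 37 °C, 5% CO2; ONE-Glo added, 30 min room temperature, then luminescence read.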
SMN2 splice enh: qHTS Assay for Enhancers of SMN2 Splice Variant Expression | 2.8% of 210,000 active | Potency, µM (top dose mostly 46.1 µM), for inactives: at the top dose activity change, positive = activation, most hits filed as activators | AID 1458, 2008 | HEK293 SMN2-luciferase splicing reporter, luminescence, 30-36 h; note: % of control where 0% means no effect; nearly all actives have a fitted effect of over 55% in size
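qHTS luciferase splicing reporter: luminescence rises when SMN2 exon 7 is included in transfected HEK293 cells. Compound exposure lasted 30-36 h at 37C, with 4.5 mM final sodium butyrate as control, followed by a ONE-Glo read.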
NPC1 prom act: qHTS Assay for NPC1 Promoter Activators; Huh7 NPC1 promoter luciferase reporter, 24 h; Potency, µM (titrated, usually from 9.22 µM), for the others: top-dose activation, actives largely listed as activators; 2.4% of 320,000 active; AID 485313, 2010; note: % of control where 0% means no effect; nearly all actives have a fitted effect of over 60% in size
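Stably transfected Huh7 (NPC1 promoter→luciferase), 1500 cells/well in Opti-MEM + 10% FBS, 2 h settle, then compound 24 h at 37 °C. Luminescence after 10 min with Amplite reagent.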
Numbers without * were called inactive; ? = inconclusive; nt = no result shown; [ ] = dose if it differs, or a comment. The list is not random: actives were taken first. Their share in the collection is about 7.3%. Calls come from the whole dose curve; as a rule, active = well fitted curve in the direction sought with a large enough effect; inconclusive = small, poorly fitted or top-dose-only effect, or another doubt; inactive = no such curve, though single readings can be large; an effect the other way counts as inactive or inconclusive. Potency is the fitted concentration of half-maximal effect.

SMILES | FLuc counter | KinaseGlo FLuc | Rab9 prom act | ELG1 genotoxic | SMN2 splice enh | NPC1 prom act
Fc1ccc(-c2nc3n(n2)Cc2ccccc2-3)cc1 | 0.601µM* | 11.2µM* | ? | 0.411µM* | 2.82µM* | ?
O=C(CSc1ncccn1)N1CCCc2ccccc21 | 0.2% | 10.9% | -3.2% | 28.6% | -0.4% | 0.3%
CN(C)c1ccc(C2NC(=O)c3ccccc3N2)cc1 (configuration not stated) | 9.53µM* | nt | 16.8% | ? | nt | 10.7%
COc1ccc(NS(=O)(=O)c2ccc3[nH]c(=O)ccc3c2)cc1OC | -1.7% | nt | nt | nt | nt | nt
Cc1ccc(C(=O)/C=C/c2c[nH]c3ccccc23)cc1 | 5.36µM* | -4.6% | 3.55µM* | ? | ? | 3.98µM*
CCO[P@]1(=O)OC[C@@H]2O[C@H](n3cnc4c(N)ncnc43)[C@H](O)[C@@H]2O1 | nt | -2.9%[7.66 µM] | nt | nt | -4.3%[9.22 µM] | nt
CCOC(=O)c1csc(N)n1 | 0.849µM* | -7.7% | 2.82µM* | ? | nt | ?
CC(C)Cc1nnc(NC(=O)c2ccc3c(c2)OCCO3)s1 | 1.9µM* | nt | 0.631µM* | ? | nt | 2µM*
Cc1cc2nc3s/c(=C/c4ccc(-c5ccccc5C(=O)O)o4)c(=O)n3c2cc1C | 4.78µM* | nt | 11.4% | 5.0% | nt | 15.0%
CC(C)(C)n1ncc2c(=O)n(Cc3cccc(C(F)(F)F)c3)cnc21 | -9.2% | nt | nt | nt | nt | nt
O=C(CCCN1C(=O)/C(=C\c2ccccc2)SC1=S)Nc1ccc(C(=O)O)cc1 | 16.9µM* | nt | -4.5% | -2.4% | nt | -6.0%
COCCn1c(C)cc(C(=O)CSc2nc3ccccc3c(=O)[nH]2)c1C | 5.36µM* | -2.8% | 1.58µM* | ? | ? | 1.78µM*
COc1cc(OC)cc(-c2nc3n(n2)C(c2ccccc2F)C(C(=O)Nc2cccnc2)=C(C)N3)c1 (configuration not stated) | -14.9% | nt | nt | nt | -2.3% | nt
Cc1ccc(C(=O)N/N=C2\CCCc3ccccc32)c(C)c1 | 6.01µM* | -1.9% | ? | 12.8% | 12.6µM* | 2.82µM*
Cc1cc(C(=O)COC(=O)c2ccc(Cl)c(S(N)(=O)=O)c2)c(C)n1C1CC1 | 4.78µM* | nt | 1.78µM* | 15.3% | nt | 3.98µM*
CCOc1ccc(OCc2ccc(C(=O)N(CC)CC)cc2)cc1 | 15.1µM* | -0.6% | ? | 5.9% | 23.9% | ?
CCCCn1cc(S(=O)(=O)c2ccccc2)c(=O)c2cc(F)c(N3CCN(CCC)CC3)cc21 | 0.1% | nt | nt | nt | nt | nt
COCCn1c(C)cc(C(=O)COc2nc3ccccc3nc2C)c1C | -15.7% | -2.6% | -6.3% | -2.2% | -53.7% | -8.2%
Oc1c(C(c2ccccc2Cl)N2CCCC2)sc2nc(-c3ccco3)nn12 (configuration not stated) | -20.0% | nt | nt | nt | nt | nt
Cc1ccc(N=Nc2c(C)[nH][nH]c2=O)c(C)c1 | 7.57µM* | -2.7% | 22.5% | ? | 16.4% | 3.1%
CCN(CC)c1ccc(NC(=O)c2c(C)nn(-c3ccc(F)cc3)c2-n2cccc2)c(C)c1 | -5.8% | nt | nt | nt | nt | nt
c1ccc(CNc2ncnc3c2oc2ccccc23)nc1 | 19µM* | -3.1% | 24.5% | 12.0% | -10.6% | 1.1%
COc1ccc(OCc2cc(C(=O)N(Cc3nccn3C)C(C)C)no2)c2ccccc12 | 13.5µM* | nt | 3.16µM* | 12.9% | nt | ?
COc1ccc(C2CN=NC23CCCc2ccccc2C3=O)cc1 (configuration not stated) | -17.7% | -1.7% | -0.9% | -3.7% | -26.3% | -1.0%
Clc1cccc(C2Nc3cccc4cccc(c34)N2)c1 | ? | nt | 8.1% | -2.0% | nt | 13.4%
N=C1/C(=C/c2ccc(-c3cccc(C(=O)O)c3)o2)C(=O)N=C2SC=C(c3ccccc3)N12 | 23.9µM* | -0.9% | 25.0% | 1.8% | 16.7% | 0.1%
O=C(NC(=S)NCc1ccc(-c2nc3ccccc3s2)cc1)c1ccco1 | 2.69µM* | nt | 3.98µM* | 16.4µM* | nt | 3.16µM*
COc1ccc2nc(N3CCOCC3)cc(C)c2c1 | 5.36µM* | -1.0% | 2.82µM* | 8.2µM* | 11.2µM* | ?

Source: PubChem BioAssay (National Center for Advancing Translational Sciences (NCATS))
